Test results published in PubChem BioAssay AID2685 (National Center for Advancing Translational Sciences (NCATS), 2010).
Screen size: about 320,000 compounds; about 2,100 (0.66%) were called active. Not shown: some 53% with an inconclusive outcome. The call rests on the fitted dose curve; in most records, active means well fitted inhibition curve with a large enough effect in the signal ratio, with a control signal flat (not every such curve was filed as active); inconclusive means small, poorly fitted or top-dose-only effect, or effect the other way, or a change in a side signal; inactive means flat fitted curve, though single readings scatter; the % refers to the signal ratio. Shown is part of a subset that was picked to be rich in actives.
Potency means the concentration at half of the fitted maximal effect.

Test: qHTS Assay for Lipid Storage Modulators in Drosophila S3 Cells;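 on cell number change: cells counted by Cell Tracker Red CMTPX staining in the red channel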
Conditions: BODIPY lipid droplet fluorescence, 18-24 h, cells fed with added oleic acid; cell number change: measured here: cell count max response; series mostly up to 46.1 µM
How it was run: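 Laser-scanning cytometry quantifies lipid droplet accumulation (500–530 nm total intensity; droplet/cell object ratio) in oleic acid-fed (400 uM added) Drosophila S3 cells treated with a concentration series. 20 uM Triacsin C defined 100% inhibition.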
In the case of COc1ccc(CN(CC(=O)NCc2ccccc2)C(=O)c2csnn2)cc1, the Potency is reported as “inactive” and the cell number change is reported as 1.68%.
For C=CCn1c(SC(F)F)nc2scc(-c3ccco3)c2c1=O, the Potency was 0.058 µM (active) and the cell number change was 0.451%.
In the case of CSc1nc(-c2ccc(Cl)cc2)c(C#N)c(=O)[nH]1, the Potency is reported as “inactive” and the cell number change is reported as -0.138%.
In the case of Cc1cc(=O)oc2c(C)c(OCC(=O)NCCCN3CCCC3=O)ccc12, the Potency is reported as “inactive” and the cell number change is reported as -21.7%.
For O=C(C1CCC1)N1CCc2cc(S(=O)(=O)N3CCN(c4ccccn4)CC3)ccc21, the Potency was “inactive” and the cell number change was -12.3%.
With O=C(O)CCCc1ccc2ccc3cccc4ccc1c2c34 the Potency was “inactive” and the cell number change was 11.3%.
In the case of COc1cc(F)c(C2=CC(=O)C[C@H](c3ccc4c(c3)OCO4)C2)cc1F, the Potency is reported as “inactive” and the cell number change is reported as -8.29%.
With Cc1cc2c(cc1S(=O)(=O)N(C)Cc1ccccc1)n(C)c(=O)c(=O)n2C the Potency was “inactive” and the cell number change was -28.5%.
In the case of O=C1C(NS(=O)(=O)c2cccs2)=C(N2CCOCC2)C(=O)c2ccccc21, the Potency is reported as “inactive” and the cell number change is reported as -7.78%.
In the case of Cn1ncc2c(Nc3cccc([N+](=O)[O-])c3)ncnc21, the Potency is reported as “inactive” and the cell number change is reported as -17%.
In the case of COc1ccc(OC)c(NC(=O)CN2C(=O)C(=O)N(Cc3ccccc3)C2=O)c1, the Potency is reported as 2.31 µM (active) and the cell number change is reported as -12.4%.
With COc1cc(C(=O)NCC(=O)NC(C)CCc2ccccc2)cc(OC)c1OC (centres undefined) the Potency was “inactive” and the cell number change was -6.74%.
For Cc1cc(C)cc(Oc2ccc(C(F)(F)F)cc2C#N)c1, the Potency was “inactive”.
For COc1ccc(OC)c(NC(=O)COC(=O)CN(C)S(=O)(=O)c2ccc(C)cc2)c1, the Potency was “inactive” and the cell number change was 1.08%.
In the case of O=c1[nH]c2ccccc2nc1Cc1ccc(Cl)cc1, the Potency is reported as “inactive” and the cell number change is reported as 6.67%.
In the case of CSc1nnc(-c2sc3cc(Cl)ccc3c2Cl)n1C, the Potency is reported as 23.1 µM (active) and the cell number change is reported as -10.5%.
For COc1ccc(CCNC(=O)CCOc2cc(C)ccc2C)cc1OC, the Potency was “inactive” and the cell number change was -23.2%.
For Cc1ccc(/C=N/NC(=O)c2nnn(-c3nonc3N)c2C)o1, the Potency was “inactive” and the cell number change was -13.6%.
For CCc1nccn1S(=O)(=O)c1cc(OC)ccc1OC, the Potency was “inactive”.
For O=C(Nc1ccccc1)c1cccnc1NCCc1ccccc1, the Potency was “inactive” and the cell number change was -3.52%.
For Cc1cc(/C=N/Nc2nc(N3CCOCC3)nc(N3CCOCC3)n2)c(C)n1-c1ccccc1, the Potency was “inactive” and the cell number change was 2.32%.
With CCOc1ncccc1C(=O)OCC(=O)Nc1cc(S(=O)(=O)N(CC)CC)ccc1C the Potency was “inactive” and the cell number change was -5.2%.
For O=C(NCCN1CCOCC1)c1sc2cc(Cl)ccc2c1Cl, the Potency was 4.61 µM (active) and the cell number change was -3.15%.
For CN(C)S(=O)(=O)Nc1cc(Cl)cc(Cl)c1, the Potency was 18.4 µM (active) and the cell number change was -41.2%.
In the case of O=C(Nc1sc2c(c1C(=O)O)CCCCC2)c1ccccc1F, the Potency is reported as “inactive” and the cell number change is reported as -1.56%.
In the case of COc1cccc(/C=N/NC(=O)c2nc(-c3ccccc3)cc(-c3ccccc3)n2)c1, the Potency is reported as 20.6 µM (active) and the cell number change is reported as -10.5%.
With O=C1/C(=N\S(=O)(=O)c2cccs2)C([n+]2ccccc2)=C([O-])c2ccccc21 the Potency was 20.6 µM (active) and the cell number change was -19.9%.
With CCCCCCC(=O)Nc1nc(C)c(-c2csc(Nc3ccc(Cl)cc3)n2)s1 the Potency was “inactive”.
In the case of COc1cccc(CN2CCNC(=O)C2CC(=O)NCc2cn3cccc(C)c3n2)c1OC (centres undefined), the Potency is reported as “inactive” and the cell number change is reported as -8.41%.
In the case of COc1cccc(NC(=S)NCc2cccnc2)c1, the Potency is reported as “inactive”.
In the case of Cc1ccc(S(=O)(=O)CC(=O)Nc2ncc([N+](=O)[O-])s2)cc1, the Potency is reported as “inactive” and the cell number change is reported as -14.4%.
For Cc1nc([N+](=O)[O-])c(C(=O)OCc2cccc(Br)c2)n1C, the Potency was “inactive” and the cell number change was -13.6%.
With CCOC(=O)c1ccc(NC(=O)CSc2nnc(-c3ccncc3)n2C)cc1 the Potency was “inactive” and the cell number change was 3.98%.
For COc1ccc(CNC(=O)CCn2c(=O)c3cccn3c3ccc(F)cc32)cc1, the Potency was 5.8 µM (active) and the cell number change was -3.83%.
In the case of CC(CNC(=O)CN1C(=O)NC2(CCCCC2C)C1=O)c1ccccc1 (centres undefined), the Potency is reported as “inactive” and the cell number change is reported as -0.107%.
With O=C1c2cc(Cl)ccc2OC2(CCNCC2)C12CC(c1ccccc1)=NO2 (centres undefined) the Potency was “inactive” and the cell number change was 8.66%.
For CN(C)c1ccc(/C=N/NC(=O)c2ccnn2C)cc1, the Potency was “inactive” and the cell number change was -10.8%.
In the case of CCc1ccc2[nH]c(=O)c(CN(CCN(CC)CC)C(=O)Nc3ccccc3OC)cc2c1, the Potency is reported as “inactive” and the cell number change is reported as 22.1%.
With O=C(CSc1ccccn1)N1CCN(c2ncc(C(F)(F)F)cc2Cl)CC1 the Potency was “inactive” and the cell number change was 6.61%.
With CN(CC(=O)Nc1ccccc1Cl)C(=O)Cn1nnc(-c2ccc(F)cc2)n1 the Potency was “inactive”.
For CCCNc1nc(N)nc(-c2cc(Cl)ccc2OC)n1, the Potency was “inactive” and the cell number change was 5.2%.
With COc1ccc(N(CC(=O)NC2CC3CCC2C3)S(=O)(=O)c2ccc(C)cc2)cc1OC (centres undefined) the Potency was “inactive” and the cell number change was 8.82%.
In the case of O=C1C(=O)N(CCCN2CCOCC2)C(c2ccc(F)cc2)/C1=C(\O)c1ccc2c(c1)OCCO2 (centres undefined), the Potency is reported as “inactive” and the cell number change is reported as -2.36%.
With Cc1cc(C)c(OCC(=O)OCC(=O)NC2CCCCCCC2)c(C)c1 the Potency was 1.84 µM (active) and the cell number change was 19.3%.
For COc1ccc(C(=O)Nc2ccc(C(F)(F)F)n(C)c2=O)cc1, the Potency was “inactive” and the cell number change was 6.54%.
In the case of O=C(NCCc1ccccc1)/C(=C\c1ccc([N+](=O)[O-])cc1)NC(=O)c1ccco1, the Potency is reported as “inactive”.
In the case of CC1CCN(S(=O)(=O)c2ccc3c(c2)N(CC(=O)NCCN2C(C)CCCC2C)C(=O)CS3)CC1 (centres undefined), the Potency is reported as “inactive”.
For Cc1ccc(S(=O)(=O)NC(C(=O)N2CCOCCOCCOCCOCC2)C(C)C)cc1 (centres undefined), the Potency was “inactive” and the cell number change was -9.21%.
In the case of Cc1nc2ccccn2c1C(=O)c1ccccc1, the Potency is reported as “inactive” and the cell number change is reported as 15.8%.
In the case of Oc1ccccc1-n1c(-c2ccccc2)ccc1-c1ccccc1, the Potency is reported as 2.06 µM (active) and the cell number change is reported as -6.63%.
For COc1ccccc1CNC(=O)C(c1ccccc1)c1ccccc1, the Potency was “inactive” and the cell number change was 13.6%.
For CCN1C(=O)/C(=C2\SC(N3CCCCC3)=NC2=O)c2ccccc21, the Potency was “inactive” and the cell number change was -29.3%.
With O=C(Cc1ccccc1)NCc1n[nH]c(=S)n1-c1ccc(Br)cc1 the Potency was “inactive” and the cell number change was 12.1%.
For Cc1cc(C(=O)COC(=O)/C=C/c2cccc(F)c2)c(C)n1C, the Potency was “inactive” and the cell number change was 5.66%.
In the case of NS(=O)(=O)c1ccc(CCNC(=O)C(=O)NCC2OCCN2S(=O)(=O)c2ccc(Cl)cc2)cc1 (centres undefined), the Potency is reported as “inactive” and the cell number change is reported as -8.07%.
For O=C(CN1C(=O)COc2ccccc21)N1CCOCC1, the Potency was “inactive”.
For CCC(C)(C)NC(=O)C1CC(=O)N(CCc2ccc(F)cc2)C1 (centres undefined), the Potency was 23.1 µM (active) and the cell number change was -4.05%.
With CN(CC(=O)Nc1ccc(F)cc1)C(=O)c1ccc(N2C(=O)CCC2=O)cc1 the Potency was “inactive” and the cell number change was 5.41%.
In the case of O=C(NC(Cc1ccccc1)C(=O)O)/C(=C/c1ccc(Cl)cc1)NC(=O)c1ccccc1 (centres undefined), the Potency is reported as “inactive” and the cell number change is reported as 1.96%.
In the case of CS(=O)(=O)N(CC(=O)NCC1CCCO1)c1ccc(F)c(Cl)c1 (centres undefined), the Potency is reported as 14.6 µM (active) and the cell number change is reported as -13%.
In the case of Cc1ccc(C(=O)O)cc1S(=O)(=O)N1CCC(C(=O)O)CC1, the Potency is reported as “inactive” and the cell number change is reported as -0.135%.
In the case of C/C(=N\NC(=O)c1cccs1)c1cccnc1, the Potency is reported as “inactive” and the cell number change is reported as 20.6%.
With CC(=O)N1CCN(S(=O)(=O)c2cccc(C(=O)OCN3C(=O)c4ccccc4C3=O)c2)CC1 the Potency was “inactive” and the cell number change was 22.4%.
For N#Cc1c(-c2ccccc2)cc(-c2ccc3c(c2)OCO3)[nH]c1=O, the Potency was 8.2 µM (active) and the cell number change was -26.7%.
For OCC1(CCOc2ccccc2)CCN(Cc2ccccc2OC(F)F)CC1, the Potency was “inactive” and the cell number change was 9.07%.
In the case of O=C(c1ccc(C#CC2(O)CCCCC2)cc1)N1CCOCC1, the Potency is reported as “inactive” and the cell number change is reported as 5.75%.
With O=C(COC(=O)c1cccc(C(=O)OCC(=O)NC2CCCCC2)n1)NC1CCCCC1 the Potency was 20.6 µM (active) and the cell number change was -17.1%.
With CCC1(c2ccc(F)cc2)NC(=O)N(CC(=O)c2cc(C)n(C3CC3)c2C)C1=O (centres undefined) the Potency was “inactive” and the cell number change was -20.6%.
With COc1ccc2c(c1)C(=O)N1[C@H]3c4cc(C)ccc4OC[C@@H]3[C@H](c3ccccc3)[C@]1(C)C(=O)N2 the Potency was “inactive” and the cell number change was 11.4%.
With O=S(=O)(Nc1ccc(N2CCCCC2)cc1)c1ccccc1F the Potency was “inactive” and the cell number change was -15.7%.
For O=C(Oc1ccccc1/C=C\C(=O)c1cc2ccccc2o1)c1ccccc1, the Potency was 14.6 µM (active).
With Cc1nc2scc(C)n2c(=O)c1S(=O)(=O)NCCc1ccc(Cl)cc1 the Potency was “inactive” and the cell number change was -15.9%.
With CC1CN(C(=O)c2ccc(C(=O)c3ccccc3)cc2)CC(C)O1 (centres undefined) the Potency was “inactive” and the cell number change was -18.7%.
For Cc1cccc(-n2cc(CN3CCCN(C=O)CC3)c(-c3cccc(F)c3)n2)c1, the Potency was “inactive” and the cell number change was -4.39%.
For Nc1cc([N+](=O)[O-])ccc1O, the Potency was 9.2 µM (active) and the cell number change was -17.1%.
With COc1ccc(OC)c2sc(NC(=O)c3ccc(S(=O)(=O)N4CCOCC4)cc3)nc12 the Potency was “inactive” and the cell number change was 4.36%.
With Cc1ccc(S(=O)(=O)N2CCCCC2)cc1NC(=O)COC(=O)Cc1c(F)cccc1Cl the Potency was “inactive” and the cell number change was 10%.
For COc1cc(NCC(=O)Nc2cccc(S(=O)(=O)N3CCCCC3)c2)cc(OC)c1OC, the Potency was “inactive” and the cell number change was -2.08%.
In the case of CNc1oc(C)nc1S(=O)(=O)c1ccccc1, the Potency is reported as 32.6 µM (active) and the cell number change is reported as 3.59%.
For Cc1nc(Cl)sc1C(=O)Nc1cccc(Cl)c1, the Potency was “inactive” and the cell number change was 2.35%.
With C[C@H](NC(=O)c1nc[nH]c1C(=O)N(C)Cc1ccccc1)C(=O)OC(C)(C)C the Potency was 0.651 µM (active) and the cell number change was 20.3%.
For Cc1cc(N2CCN(c3ccccc3)CC2)n2cc(-c3ccccc3)nc2n1, the Potency was “inactive” and the cell number change was 0.751%.
In the case of CCn1c(=O)cc(SCC(=O)NCc2ccccn2)c2ccccc21, the Potency is reported as “inactive”.
With Cc1ccc(S(=O)(=O)CCC(=O)OCc2ccc(Cl)cc2)cc1 the Potency was “inactive” and the cell number change was -1.83%.
In the case of COc1ccc(NC(=O)c2ccc3c(c2)n(C)c(=O)n3C)cc1, the Potency is reported as “inactive” and the cell number change is reported as -1.07%.
With Nc1cc(C(=O)O)c(Oc2ccc(Cl)cc2Cl)cc1C(=O)O the Potency was “inactive” and the cell number change was -11.5%.
In the case of CC(=O)Nc1ccc(S(=O)(=O)Oc2cccc(N3C(=O)C4CCCCC4C3=O)c2)cc1 (centres undefined), the Potency is reported as “inactive” and the cell number change is reported as 5.92%.
